Laboratory results taken from PubChem BioAssay.
Where “and” joins values, the source holds several entries; their conditions need not be identical. Equal values may be shown once. For part of these data: Potency and affinity values are given separately. Calls of active or inactive are those of the source. Unless noted, how the calls were made is not given here.

Experiments:
[1] = polyglutamine-triggered caspase-3 activation inhibitors, cell-based (AID 1583); conditions: polyglutamine-induced caspase-3 activation, cell assay; stronger effect = higher value;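 tested at 10 µM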
[2] = suppressors of polyQ aggregation in yeast, 75Q-TubU reporter (AID 1593); conditions: Yeast 75Q polyglutamine aggregation reporter
[3] = rescue of polyQ-huntingtin neuronal dysfunction in worms, whole organism, C. elegans mechanosensory neurons, N-terminal huntingtin (AID 1599); conditions: touch response, stronger effect = higher value
[4] = inhibitors of mitochondrial cytochrome c release, biochemical, purified mitochondria (AID 1603); conditions: stronger effect = lower value;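 further: mouse liver mitochondria challenged with calcium chloride; signal normalized to the plate average as 100%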
[5] = inhibitors of polyQ protein aggregation (AID 1604); conditions: polyglutamine-induced protein aggregation inhibition assay; stronger effect = higher value; tested at 2.5 µM
[6] = enhancers of glutamate uptake in motor neurons, MN-1 cell line (AID 1612); conditions: MN-1 motor neuron cells, stronger effect = higher value;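 further: tested at 1 µM final; 0% = mean of DMSO vehicle wells on each plate; positive means more glutamate uptake than control and negative means less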
[7] = suppressors of polyglutamine aggregation in yeast, 75Q-TubH (AID 1616); conditions: S. cerevisiae 75Q-TubH polyglutamine aggregation suppression; stronger effect = higher value
[8] = liver-stage malaria parasite growth inhibition, primary screen, cell-based, HepG2, luciferase luminescence, HepG2 viability (AID 624349; in the data active means parasite load remaining mostly below about 12%, no sharp cut-off; inactive means mostly above about 10%;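 further: 100% = mean of DMSO negative control wells on the same plate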); conditions: P. berghei liver stage in HepG2, luciferase luminescence, concentration not given here; parasite load remaining: stronger effect = lower value; viability: measured here: HepG2 viability without parasites
[9] = test system: Hepatitis C virus NS3 helicase; assay: HCV NS3 helicase inhibitors, primary screen, biochemical, fluorescence polarization, LOPAC1280 library (AID 687035; in the data active means inhibition above about 37%); conditions: Purified HCV NS3 helicase, Cy5-dT15 ssDNA binding fluorescence polarization; stronger effect = higher value; concentration not given here
[10] = Cy5 fluorescence interference with SSB-bound oligo, artefact control for HCV NS3 helicase inhibitor project, biochemical, NIH Clinical Collection, E. coli SSB (AID 743268)
[11] = modulation of C. elegans fzo-1 (AID 1259413);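 further: fzo-1 mutant C. elegans worms in liquid wells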; conditions: C. elegans fzo-1 modulator screen, mean read-out; stronger effect = higher value
[12] = hESC survival regulators, cell-based (AID 493140); conditions: human embryonic stem cell survival screen; stronger effect = higher value;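 further: cells exposed to compounds for four days before counting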
[13] = viability rescue of complex I mutant cybrids, primary screen, cell-based, galactose medium, ATP luminescence (AID 1645843;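 active means z-score of at least 1.8 in each of two replicates, scored against plate mean and spread of sample wells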;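 further: positive z means more ATP and so rescue of galactose-driven cybrid death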); conditions: complex I mutant cybrid cells, 72 h, stronger effect = higher value
F380Y/beta1 = assay: modulators of BK channel variants, profiling panel, selectivity assay, cell-based, U2OS BacMam, thallium flux, beta subunits (AID 1259406;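 active means thallium flux through the channel raised or lowered by more than 3 SD from vehicle-only wells, actives on both sides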;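 further: initial slope of Thallos dye fluorescence rise after thallium is added; log ratio against the mean of 0.3% DMSO vehicle wells on the same plate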); conditions: at 30 µM
F380Y/beta4 = assay: as above; conditions: at 30 µM
R275C = assay: as above; conditions: at 30 µM
R275C/beta1 = assay: as above; conditions: at 30 µM
R275C/beta2Delta = assay: as above; conditions: at 30 µM
R275C/beta4 = assay: as above; conditions: at 30 µM
R275C/Slo1WT/beta2 = assay: as above; conditions: at 30 µM

## CCOC(=O)N1CCC(=C2c3ccc(Cl)cc3CCc3cccnc32)CC1
[1]
  inhibition: 15.4%
[2]
  score: 0.8
[3]
  rescue above control: -2.91
[4]
  cytochrome c release ratio: 4.23
[5]
  inhibition of aggregation: 56.9%
[6]
  glutamate uptake change: -2.42%
[7]
  aggregation suppression score: 0.519
[8]
  parasite load remaining: 39.1% (inactive) and 10.2% (inactive) and 5.21% (inactive)
  viability: 101% and 59.1% and 70%
[9]
  inhibition: 0% (inactive)
[10]
  fluorescence ratio: 0.91 (inactive)
[11]
  mean signal: 253 (inactive)

## C#C[C@]1(O)CC[C@H]2[C@@H]3CCC4=Cc5oncc5C[C@]4(C)[C@H]3CC[C@@]21C
[12]
  survival: 10.4 (inactive)
[10]
  fluorescence ratio: 1.05 (inactive)
[13]
  z-score: -1.4 (inactive) and -1.46 (inactive)
F380Y/beta1
  log fold change Tl+ flux: 0.032 (inactive)
F380Y/beta4
  log fold change Tl+ flux: -0.0261 (inactive)
R275C
  log fold change Tl+ flux: 0.0195 (inactive)
R275C/beta1
  log fold change Tl+ flux: 0.048 (inactive)
R275C/beta2Delta
  log fold change Tl+ flux: -0.00872 (inactive)
R275C/beta4
  log fold change Tl+ flux: 0.0847 (inactive)
R275C/Slo1WT/beta2
  log fold change Tl+ flux: -0.016 (inactive)

## O=C(c1ccccc1)c1ccc2n1CCC2C(=O)O (stereo unspecified)
[1]
  inhibition: 1.05%
[2]
  score: 1.22
[3]
  rescue above control: -3.9
[4]
  cytochrome c release ratio: 1.43
[5]
  inhibition of aggregation: 60.8%
[6]
  glutamate uptake change: 14.7%
[7]
  aggregation suppression score: 1.2
[12]
  survival: 2.17 (inactive)
[9]
  inhibition: -3% (inactive)
[10]
  fluorescence ratio: 1.01 (inactive)
[11]
  mean signal: 231 (inactive)
[13]
  z-score: 0.335 (inactive) and 1.09 (inactive) and 0.445 (inactive)

## CCOC(=O)C1=C(COCCN)NC(C)=C(C(=O)OC)C1c1ccccc1Cl (stereo unspecified)
[8]
  parasite load remaining: 22.9% (inactive) and 39.3% (inactive) and 49.9% (inactive)
  viability: 107% and 67.5% and 111%
[11]
  mean signal: 214 (inactive)
[13]
  z-score: -0.815 (inactive) and -0.625 (inactive) and 0.7 (inactive)

## NC(N)=NC(=O)c1nc(Cl)c(N)nc1N
[1]
  inhibition: 17.4%
[2]
  score: 0.64
[3]
  rescue above control: -10.9
[4]
  cytochrome c release ratio: 1.1
[5]
  inhibition of aggregation: 27.6%
[6]
  glutamate uptake change: -1.52%
[7]
  aggregation suppression score: 1.02
[12]
  survival: 8.17 (inactive)
[9]
  inhibition: 1% (inactive)
[10]
  fluorescence ratio: 0.95 (inactive)
[11]
  mean signal: 212 (inactive)
R275C
  log fold change Tl+ flux: -0.0162 (inactive)
R275C/beta1
  log fold change Tl+ flux: 0.0417 (inactive)
R275C/beta2Delta
  log fold change Tl+ flux: -0.00743 (inactive)

## CCCN1C[C@H](CSC)C[C@@H]2c3cccc4[nH]cc(c34)C[C@H]21
[1]
  inhibition: 21.1%
[2]
  score: 1
[3]
  rescue above control: -1.5
[4]
  cytochrome c release ratio: 1.44
[5]
  inhibition of aggregation: 61.1%
[6]
  glutamate uptake change: -2.13%
[7]
  aggregation suppression score: 1.46
[12]
  survival: 12.4 (inactive)
[9]
  inhibition: -6% (inactive)
[10]
  fluorescence ratio: 1.02 (inactive)
[13]
  z-score: 0.12 (inactive) and -0.1 (inactive)
R275C
  log fold change Tl+ flux: -0.00135 (inactive)
R275C/beta1
  log fold change Tl+ flux: -0.0389 (inactive)
R275C/beta2Delta
  log fold change Tl+ flux: -0.00636 (inactive)
